# From PubChem BioAssay (Tox21)
# Records with an inconclusive call do not appear. Where a call stands in place of a potency, no number is given. The source made the active and inactive calls. Unless noted, the call rests on the fitted dose curve; in most records, active means well fitted curve in the direction sought with a large enough effect in the repeat runs; inconclusive means weak or mixed curves; inactive means no such curve, though single readings can be large; an effect the other way counts as inactive or inconclusive.
# Key:
# [1] = qHTS assay to identify small molecule agonists of the sonic hedgehog signaling (Shh) pathway (AID 1259368; calls by dose curve; further: nearly all actives have a fitted effect of over 15% in size; further: potency means the concentration at half of the fitted maximal effect)
# How it was run: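 Following a 24 hr incubation with DMSO-dissolved compounds at 37 C, 5% CO2, Gli1-Luc NIH/3T3-derived cells received luciferase reagent for 30 min at room temperature prior to luminescence measurement.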
# [2] = qHTS assay to identify small molecule antagonists of the sonic hedgehog signaling (Shh) pathway (AID 1259369; calls by dose curve; further: nearly all actives have a fitted effect of over 45% in size)
# How it was run: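 Read-out is luminescence from a firefly luciferase gene controlled by the Gli1 response element, in 3T3Gli1-Luc cells pre-incubated 4hr then exposed to compounds and conditioned medium for 24hr.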
# [3] = target: Estrogen receptor beta (Homo sapiens) (UniProt Q92731); experiment: qHTS assay to identify small molecule agonists of the estrogen receptor beta (ER-beta) signaling pathway (AID 1259377; active means well fitted activation curve with a large enough effect in the signal ratio in the repeat runs, not every such curve was filed as active; the % refers to the signal ratio)
# Chain of Estrogen receptor beta (Homo sapiens) (Q92731 whole entry, looked up): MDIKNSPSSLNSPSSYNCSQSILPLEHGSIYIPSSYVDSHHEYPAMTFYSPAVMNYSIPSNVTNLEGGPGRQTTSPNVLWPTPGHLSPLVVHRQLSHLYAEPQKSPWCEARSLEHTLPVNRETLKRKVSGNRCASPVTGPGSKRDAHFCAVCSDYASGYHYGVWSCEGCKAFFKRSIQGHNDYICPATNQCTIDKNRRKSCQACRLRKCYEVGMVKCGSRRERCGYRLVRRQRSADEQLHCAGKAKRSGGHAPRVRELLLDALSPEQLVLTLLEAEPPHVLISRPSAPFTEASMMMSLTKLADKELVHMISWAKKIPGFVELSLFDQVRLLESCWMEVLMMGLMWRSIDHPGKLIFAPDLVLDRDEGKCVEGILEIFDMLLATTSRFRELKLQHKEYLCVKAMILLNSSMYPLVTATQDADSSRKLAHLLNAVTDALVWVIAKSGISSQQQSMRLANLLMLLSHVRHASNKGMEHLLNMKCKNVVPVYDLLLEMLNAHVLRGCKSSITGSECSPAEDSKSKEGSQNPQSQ
# How it was run: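 Beta-lactamase reporter readout: fluorescence of LiveBLAzer B/G FRET substrate after 2 h at room temperature, following 16 h compound treatment of ER-beta-UAS-bla HEK293T cells at 37C in 2% charcoal-stripped FBS medium.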
# [4] = target: Estrogen receptor beta (Homo sapiens) (UniProt Q92731); experiment: qHTS assay to identify small molecule antagonists of the estrogen receptor beta (ER-beta) signaling pathway (AID 1259378; active means well fitted inhibition curve with a large enough effect in the signal ratio in the repeat runs, not every such curve was filed as active; the % refers to the signal ratio)
# How it was run: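 Antagonist mode: compounds added to beta-lactamase reporter HEK293T ER-beta-UAS cells stimulated with E2 (1nM final), 16 hr at 37C. LiveBLAzer B/G FRET substrate, 2 hours room temperature, fluorescence read-out.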
# [5] = qHTS assay to identify small molecule agonists of the androgen receptor (AR) signaling pathway in the presence of an antagonist - cell viability counter screen (AID 1259379);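 further: MDA-kb2 human breast cancer cells carrying an MMTV luciferase reporter; series mostly up to about 92 µM; nearly all actives have a fitted effect of over 25% in size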
# How it was run: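 Each compound was tested at 15 concentrations on MDA-kb2 cells in the presence of 3.0uM nilutamide. Viability was measured by CellTiter-Fluor fluorescence after a 16 hr incubation at 37C in a CO2-free atmosphere.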
# [6] = qHTS assay to identify small molecule agonists of the estrogen receptor beta (ER-beta) signaling pathway - cell viability counter screen (AID 1259380); further: nearly all actives have a fitted effect of over 30% in size
# How it was run: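 Compounds dissolved in DMSO were pin-transferred onto ER-beta-UAS-bla HEK293T cells that had settled 6 hr, and exposure ran 16 hr at 37C. Following the reporter read, CellTiter-Glo luminescence after 30 min at room temperature indicated cytotoxicity.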
# [7] = qHTS assay to identify small molecule antagonists of the estrogen receptor beta (ER-beta) signaling pathway - cell viability counter screen (AID 1259382);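 further: HEK293T cells carrying ER-beta-UAS-bla reporter stimulated with estradiol; series mostly up to about 92 µM; nearly all actives have a fitted effect of over 55% in size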
# How it was run: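 CellTiter-Glo ATP luminescence measured after the LiveBLAzer read in the same wells; ER-beta-UAS-bla HEK293T cells, 16 hr compound treatment with 1nM 17-beta-estradiol agonist at 37C, 5% CO2.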
# [8] = target: Estrogen receptor (Homo sapiens) (UniProt P03372); experiment: qHTS assay to identify small molecule agonists of the estrogen receptor alpha (ER-alpha) signaling pathway in the presence of an antagonist (AID 1259383; calls by dose curve; further: nearly all actives have a fitted effect of over 15% in size; further: potency means the concentration at half of the fitted maximal effect; on activation: top concentration of the series differs between compounds)
# Chain of Estrogen receptor (Homo sapiens) (P03372 whole entry, looked up): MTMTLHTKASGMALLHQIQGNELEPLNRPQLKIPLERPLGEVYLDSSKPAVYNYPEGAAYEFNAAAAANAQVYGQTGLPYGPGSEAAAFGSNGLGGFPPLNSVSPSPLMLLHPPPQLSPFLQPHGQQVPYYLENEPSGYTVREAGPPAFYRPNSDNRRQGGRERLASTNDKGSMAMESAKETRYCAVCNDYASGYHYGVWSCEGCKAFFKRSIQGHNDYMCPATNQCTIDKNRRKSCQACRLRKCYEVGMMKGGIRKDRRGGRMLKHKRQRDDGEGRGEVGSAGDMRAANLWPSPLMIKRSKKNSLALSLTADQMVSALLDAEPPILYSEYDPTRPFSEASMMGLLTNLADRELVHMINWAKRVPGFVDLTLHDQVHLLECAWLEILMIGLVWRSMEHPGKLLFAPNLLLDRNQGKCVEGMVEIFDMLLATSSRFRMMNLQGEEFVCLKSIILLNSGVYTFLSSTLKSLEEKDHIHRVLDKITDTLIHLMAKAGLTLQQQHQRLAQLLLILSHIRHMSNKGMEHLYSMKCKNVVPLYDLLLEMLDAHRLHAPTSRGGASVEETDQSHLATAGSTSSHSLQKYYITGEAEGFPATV
# How it was run: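 Luminescent ERE-luciferase reporter, VM7Luc4E2 cells (endogenous ER-alpha); 10.0nM ICI-182,780 final; 15-point compound titration; 22hr at 37C; ONE-Glo, 30min RT.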
# [9] = qHTS assay to identify small molecule agonists or antagonists of the thyroid stimulating hormone receptor (TSHR) signaling pathway - wild type cell line counter screen (AID 1259384; calls by dose curve)
# How it was run: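 Counter screen in untransfected Hek293: compounds (15-point titration, triplicate) plus phosphodiesterase inhibitor Ro20-1724 added after 18 h plating; 30 min RT. Intracellular cAMP via competitive d2/cryptate immunoassay, 1 h incubation.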
# [10] = target: Thyrotropin receptor (Homo sapiens) (UniProt P16473); experiment: qHTS assay to identify small molecule antagonists of the thyroid stimulating hormone receptor (TSHR) signaling pathway (AID 1259385; calls by dose curve; further: nearly all actives have a fitted effect of over 20% in size; further: potency means the concentration at half of the fitted maximal effect)
# Chain of Thyrotropin receptor (Homo sapiens) (P16473 whole entry, looked up): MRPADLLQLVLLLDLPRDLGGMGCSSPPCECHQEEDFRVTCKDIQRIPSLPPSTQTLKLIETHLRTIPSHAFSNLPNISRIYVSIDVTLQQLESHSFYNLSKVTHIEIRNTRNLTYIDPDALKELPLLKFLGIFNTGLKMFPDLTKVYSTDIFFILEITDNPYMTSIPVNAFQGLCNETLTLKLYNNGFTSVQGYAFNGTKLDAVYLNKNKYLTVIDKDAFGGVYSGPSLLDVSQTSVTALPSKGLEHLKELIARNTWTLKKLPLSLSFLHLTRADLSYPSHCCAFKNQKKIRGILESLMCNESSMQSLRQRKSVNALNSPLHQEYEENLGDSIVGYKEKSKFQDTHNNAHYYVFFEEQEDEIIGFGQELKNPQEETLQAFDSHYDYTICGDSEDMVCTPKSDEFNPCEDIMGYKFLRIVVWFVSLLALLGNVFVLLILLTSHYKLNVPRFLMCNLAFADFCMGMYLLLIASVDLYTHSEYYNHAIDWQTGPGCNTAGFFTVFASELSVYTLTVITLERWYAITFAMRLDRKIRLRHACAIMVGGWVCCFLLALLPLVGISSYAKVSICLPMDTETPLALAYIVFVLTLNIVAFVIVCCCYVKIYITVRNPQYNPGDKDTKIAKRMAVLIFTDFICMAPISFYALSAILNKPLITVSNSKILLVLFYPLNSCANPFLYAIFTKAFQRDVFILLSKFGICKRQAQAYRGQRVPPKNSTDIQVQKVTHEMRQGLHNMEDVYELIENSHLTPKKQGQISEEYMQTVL
# How it was run: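 Antagonist mode: compound-treated TSHR-expressing HEK293 cells were stimulated with 1.5 ng/mL TSH (final) in presence of Ro20-1724 for 30 min at RT. HTRF cAMP detection after 1 h; each compound tested at 15 concentrations, triplicate.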
# [11] = target: Progesterone receptor (Homo sapiens) (UniProt P06401); experiment: qHTS assay to identify small molecule agonists of the progesterone receptor (PR) signaling pathway (AID 1346784; calls by dose curve; further: nearly all actives have a fitted effect of over 30% in size; further: potency means the concentration at half of the fitted maximal effect)
# Chain of Progesterone receptor (Homo sapiens) (P06401 whole entry, looked up): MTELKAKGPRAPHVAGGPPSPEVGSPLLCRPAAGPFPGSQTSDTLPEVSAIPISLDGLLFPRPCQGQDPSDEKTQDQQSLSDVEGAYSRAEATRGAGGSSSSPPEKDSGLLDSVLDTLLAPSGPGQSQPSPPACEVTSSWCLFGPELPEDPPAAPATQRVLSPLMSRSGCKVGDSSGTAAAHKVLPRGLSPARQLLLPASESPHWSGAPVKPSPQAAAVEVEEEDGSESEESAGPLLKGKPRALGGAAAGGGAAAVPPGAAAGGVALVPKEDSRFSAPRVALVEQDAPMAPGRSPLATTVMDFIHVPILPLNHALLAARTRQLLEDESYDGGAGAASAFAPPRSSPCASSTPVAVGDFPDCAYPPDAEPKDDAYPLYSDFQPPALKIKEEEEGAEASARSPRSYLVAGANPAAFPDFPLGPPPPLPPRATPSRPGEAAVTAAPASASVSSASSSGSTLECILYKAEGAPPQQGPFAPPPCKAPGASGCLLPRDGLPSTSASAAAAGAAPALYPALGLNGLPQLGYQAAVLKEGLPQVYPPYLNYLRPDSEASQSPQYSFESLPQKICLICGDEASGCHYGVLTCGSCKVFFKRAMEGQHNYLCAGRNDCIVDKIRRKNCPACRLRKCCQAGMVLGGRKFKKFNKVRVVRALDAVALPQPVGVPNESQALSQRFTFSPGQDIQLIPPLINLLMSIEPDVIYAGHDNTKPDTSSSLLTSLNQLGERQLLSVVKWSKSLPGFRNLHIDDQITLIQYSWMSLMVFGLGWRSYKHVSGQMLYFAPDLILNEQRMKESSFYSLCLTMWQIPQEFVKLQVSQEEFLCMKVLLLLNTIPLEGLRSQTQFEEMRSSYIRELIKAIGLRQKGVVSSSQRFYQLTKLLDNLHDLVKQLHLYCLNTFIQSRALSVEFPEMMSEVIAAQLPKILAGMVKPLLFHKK
# How it was run: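 HEK 293T PR-UAS-bla reporter cells, 2% charcoal-stripped FBS; 6 hr settle at 37C/5% CO2, compound (DMSO) 16 hr, LiveBLAzer B/G FRET substrate 2 hr RT, fluorescence intensity read.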
# [12] = target: Progesterone receptor (Homo sapiens) (UniProt P06401); experiment: qHTS assay to identify small molecule antagonists of the progesterone receptor (PR) signaling pathway (AID 1346795; active means well fitted inhibition curve with a large enough effect in the signal ratio in the repeat runs, not every such curve was filed as active; the % refers to the signal ratio)
# How it was run: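 Beta-lactamase reporter, HEK293T PR-UAS-bla line; 2% charcoal-stripped FBS; 6 hr pre-incubation, 37C/5% CO2. Compound + R5020 1 nM final, 16 hr. LiveBLAzer B/G FRET substrate, 2 hr RT; fluorescence intensity read.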
# [13] = qHTS assay to identify small molecule antagonists of the progesterone receptor (PR) signaling pathway - cell viability counter screen (AID 1346798); further: series mostly up to about 92 µM; nearly all actives have a fitted effect of over 50% in size
# How it was run: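 Luminescence readout (CellTiter-Glo, 30 min, RT) of viability in PR-UAS-bla HEK293T cells exposed to compound and R5020 agonist for 16 hr at 37C, 5% CO2; run in the same wells as the beta-lactamase reporter read.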
# [14] = qHTS assay to identify small molecule agonists of the progesterone receptor (PR) signaling pathway - cell viability counter screen (AID 1346799; calls by dose curve; further: nearly all actives have a fitted effect of over 45% in size)
# How it was run: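 HEK293T PR-UAS-bla, 3,000 cells/well, 2% charcoal-stripped FBS; 6 h settle, compound 16 h at 37C/5% CO2; LiveBLAzer 2 h RT, then CellTiter-Glo 30 min RT, luminescence read.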
# [15] = qHTS assay to identify small molecule antagonists of the TGF-beta/Smad signaling pathway - cell viability counter screen (AID 1346824); further: nearly all actives have a fitted effect of over 50% in size
# How it was run: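 Cytotoxicity counter-screen run in the same wells as the beta-lactamase Smad reporter read: CellTiter-Glo luminescence after 30 min at room temperature. HEK 293T SBE-bla cells had 5 hr compound exposure at 37 C with TGF-beta1 (0.25 ng/mL stock).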
# [16] = qHTS assay to identify small molecule agonists of the TGF-beta/Smad signaling pathway - cell viability counter screen (AID 1346829); further: top concentration of the series differs between compounds; nearly all actives have a fitted effect of over 45% in size
# How it was run: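 Compound-treated SBE-bla HEK 293T cells (5 hr, 37 C) were assessed for viability with CellTiter-Glo in parallel with the reporter read.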
# [17] = qHTS assay to identify small molecule agonists of the TGF-beta/Smad signaling pathway (AID 1346859; active means well fitted activation curve with a large enough effect in the signal ratio in the repeat runs, not every such curve was filed as active; the % refers to the signal ratio; further: series mostly up to about 77 µM)
# How it was run: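 Read-out: fluorescence at 460 and 530 nm (405 nm excitation) after a 2 hr room-temperature incubation with beta-lactamase FRET substrate. SBE-bla HEK 293T cells had been treated with test compounds for 5 hr at 37 C.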
# [18] = target: Thyrotropin-releasing hormone receptor (Homo sapiens) (UniProt P34981); experiment: qHTS assay to identify small molecule antagonists of the thyrotropin-releasing hormone receptor (TRHR) signaling pathway (AID 1346877; active means well fitted inhibition curve with a large enough effect in the repeat runs, not every such curve was filed as active; further: series mostly up to about 51 µM)
# Chain of Thyrotropin-releasing hormone receptor (Homo sapiens) (P34981 whole entry, looked up): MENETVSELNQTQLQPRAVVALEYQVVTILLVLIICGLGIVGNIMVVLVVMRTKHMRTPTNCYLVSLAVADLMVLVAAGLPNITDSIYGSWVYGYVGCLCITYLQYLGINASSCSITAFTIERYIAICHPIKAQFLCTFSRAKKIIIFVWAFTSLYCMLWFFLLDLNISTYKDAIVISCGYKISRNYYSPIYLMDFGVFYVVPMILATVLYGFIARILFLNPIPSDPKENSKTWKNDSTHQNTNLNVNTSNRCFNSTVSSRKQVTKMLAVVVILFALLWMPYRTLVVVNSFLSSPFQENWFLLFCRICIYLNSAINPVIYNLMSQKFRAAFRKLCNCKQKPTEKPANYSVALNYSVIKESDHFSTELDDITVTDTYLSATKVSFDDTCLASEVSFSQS
# How it was run: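 Calcium signal in dye-loaded TRHR/HEK293 cells; compounds added 5 min before TRH (1 nM final); fluorescence monitored 3 min at 1 s steps.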
# [19] = qHTS assay to identify small molecule agonists of the estrogen receptor alpha (ER-alpha) signaling pathway in the presence of an antagonist - cell viability counter screen (AID 1259386);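 further: series mostly up to about 92 µM; cells exposed to compounds for 22 h at 37 °C before the viability read; nearly all actives have a fitted effect of over 30% in size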
# How it was run: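 Using estrogen-depleted VM7Luc4E2 cells, the 15-concentration compound series was applied together with 10.0nM ICI-182,780 and incubated 22hr at 37C/5% CO2. Cell viability was then scored by CellTiter-Fluor.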
# [20] = target: Androgen receptor (Homo sapiens) (UniProt P10275); experiment: qHTS assay to identify small molecule agonists of the androgen receptor (AR) signaling pathway in the presence of an antagonist (AID 1259381; calls by dose curve; further: nearly all actives have a fitted effect of over 15% in size)
# Chain of Androgen receptor (Homo sapiens) (P10275 whole entry, looked up): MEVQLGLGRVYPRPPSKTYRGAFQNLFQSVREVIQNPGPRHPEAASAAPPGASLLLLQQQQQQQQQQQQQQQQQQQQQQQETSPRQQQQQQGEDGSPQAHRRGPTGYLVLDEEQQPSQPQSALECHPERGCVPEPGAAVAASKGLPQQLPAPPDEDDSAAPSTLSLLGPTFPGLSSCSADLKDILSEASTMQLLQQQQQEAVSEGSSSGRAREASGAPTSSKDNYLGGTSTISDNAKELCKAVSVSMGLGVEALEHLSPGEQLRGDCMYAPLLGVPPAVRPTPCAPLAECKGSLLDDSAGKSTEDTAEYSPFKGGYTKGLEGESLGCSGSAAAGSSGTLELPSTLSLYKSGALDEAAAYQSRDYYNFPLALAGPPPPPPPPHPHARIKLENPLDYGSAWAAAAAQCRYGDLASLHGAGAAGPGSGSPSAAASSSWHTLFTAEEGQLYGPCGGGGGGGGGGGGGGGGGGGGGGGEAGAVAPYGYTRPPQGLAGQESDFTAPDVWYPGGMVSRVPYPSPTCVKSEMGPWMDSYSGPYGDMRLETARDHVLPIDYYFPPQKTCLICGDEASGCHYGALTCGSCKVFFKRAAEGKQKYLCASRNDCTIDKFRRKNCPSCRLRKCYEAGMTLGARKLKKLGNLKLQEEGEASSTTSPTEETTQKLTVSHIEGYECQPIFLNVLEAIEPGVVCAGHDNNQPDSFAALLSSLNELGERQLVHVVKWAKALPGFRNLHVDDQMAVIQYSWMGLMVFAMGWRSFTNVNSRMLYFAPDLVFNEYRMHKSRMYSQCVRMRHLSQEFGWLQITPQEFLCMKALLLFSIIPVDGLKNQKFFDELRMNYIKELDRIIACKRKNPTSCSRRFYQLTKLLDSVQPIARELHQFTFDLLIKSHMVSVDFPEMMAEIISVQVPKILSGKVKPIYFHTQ
# How it was run: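 Plated MDA-kb2 cells (3,000/well) were pre-incubated 5hr, given nilutamide (3.0uM final) or buffer, then dosed with compounds in DMSO at 15 concentrations. Luciferase activity was quantified by luminescence after 16hr at 37C.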
SMILES,Potency [1],Potency [2],Potency [3],Potency [4],Potency [5],Potency [6],Potency [7],Potency [8],outcome [9],Potency [10],Potency [11],Potency [12],Potency [13],Potency [14],Potency [15],Potency [16],Potency [17],outcome [18],Potency [19],Potency [20]
CC=C(Cl)Cl,inactive,inactive,inactive,inactive,inactive,inactive,inactive,inactive,inactive,inactive,inactive,inactive,inactive,inactive,inactive,inactive,inactive,inactive,–,–
CC(=O)OCC[N+](C)(C)C,inactive,inactive,inactive,inactive,inactive,inactive,inactive,–,inactive,inactive,inactive,inactive,inactive,inactive,inactive,inactive,inactive,inactive,inactive,–
CCC=CC#N,29.7 µM (active),inactive,inactive,inactive,inactive,inactive,inactive,inactive,inactive,inactive,inactive,–,inactive,inactive,inactive,inactive,inactive,inactive,inactive,–
CCc1ccccc1,inactive,inactive,inactive,inactive,inactive,inactive,inactive,inactive,inactive,inactive,–,–,inactive,inactive,–,inactive,inactive,–,inactive,–
Cc1ccc(CO)cc1,inactive,inactive,inactive,inactive,inactive,inactive,inactive,inactive,inactive,inactive,17.4 µM (active),–,inactive,–,inactive,inactive,inactive,inactive,inactive,–
O[C@@H]1CO[C@H]2[C@@H]1OC[C@@H]2O,inactive,inactive,inactive,inactive,inactive,inactive,inactive,inactive,inactive,inactive,inactive,inactive,inactive,inactive,inactive,inactive,inactive,inactive,–,–
O=C1CCCCCCCCCCOCCCCO1,inactive,inactive,inactive,inactive,inactive,inactive,inactive,–,inactive,inactive,inactive,inactive,inactive,inactive,inactive,inactive,–,inactive,–,–
CCCC(=O)C(=O)O,inactive,inactive,inactive,inactive,inactive,inactive,inactive,inactive,inactive,inactive,inactive,–,inactive,inactive,inactive,inactive,inactive,inactive,inactive,–
CCOC(=O)OC(C)OC(=O)[C@@H]1N2C(=O)[C@@H](NC(=O)[C@H](N)c3ccccc3)[C@H]2SC1(C)C (some centres not stated),inactive,inactive,inactive,inactive,inactive,inactive,inactive,–,inactive,inactive,inactive,inactive,inactive,inactive,inactive,inactive,inactive,inactive,inactive,–
O=C(/C=C/c1ccccc1)OCCc1ccccc1,inactive,inactive,inactive,inactive,inactive,inactive,inactive,3.44 µM (active),inactive,68.6 µM (active),inactive,inactive,inactive,inactive,–,inactive,inactive,inactive,–,inactive
c1ccc2c(c1)CCc1ccccc1N2,inactive,inactive,inactive,inactive,inactive,inactive,inactive,–,inactive,inactive,–,–,inactive,inactive,–,inactive,inactive,inactive,inactive,–
C=C(C)C(=O)OCCOCCOC(=O)C(=C)C,inactive,inactive,inactive,inactive,inactive,inactive,inactive,inactive,–,–,inactive,inactive,inactive,inactive,inactive,inactive,inactive,inactive,–,–
O=c1[nH]c2ccc(Cl)cc2o1,inactive,inactive,inactive,inactive,inactive,inactive,inactive,inactive,inactive,inactive,inactive,inactive,inactive,inactive,inactive,inactive,inactive,–,–,–
CCOC(=O)c1ccc(C#Cc2ccc3c(c2)C(C)(C)CCS3)nc1,inactive,inactive,inactive,inactive,inactive,inactive,inactive,–,inactive,inactive,–,–,–,–,–,inactive,–,inactive,inactive,–
CN1C(C(=O)Nc2ccccn2)=C(O)c2sccc2S1(=O)=O,inactive,inactive,inactive,inactive,inactive,inactive,inactive,inactive,–,–,inactive,inactive,inactive,inactive,inactive,inactive,inactive,inactive,–,–
O=C(O)C[C@H](NC(=O)OCc1ccccc1)C(=O)O,inactive,inactive,inactive,inactive,inactive,inactive,inactive,inactive,inactive,inactive,–,inactive,inactive,inactive,inactive,inactive,inactive,–,inactive,–
